Experimental findings from PubChem BioAssay (NCI) are described below.

Among the test systems are SK-MEL-2 melanoma; EKVX NSCLC; SN12C renal; UO-31 renal; TK-10 renal; ACHN renal; CAKI-1 renal; A498 renal; CCRF-CEM leukemia; MOLT-4 leukemia; SR leukemia; RPMI-8226 leukemia; OVCAR-8 ovarian; OVCAR-5 ovarian; OVCAR-4 ovarian; SK-OV-3 ovarian; IGROV1 ovarian; OVCAR-3 ovarian; HS 578T breast; NCI/ADR-RES ovarian.
Holding throughout (experiment): NCI-60 one-dose screen, 48 h (100 = growth as untreated, 0 = no growth, -100 = all killed)
Holding throughout (conditions): 10 µM unless noted

SMILES strings stand for the structures. The panel holds about 83,000 compounds, 20% with a hit somewhere; the sample as a whole holds those more often.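 Cells were grown in 96-well plates and exposed to the test compound at a single concentration for 48 hours; results are reported as percent growth, with values below 10 considered active.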 A number with no mark means an inactive call. Activity calls are given as the source filed them.

For `CC1OC(n2c3ccccc3c3c4c(c5c6ccccc6[nH]c5c32)C(=O)N(CCN2CCCC2)C4=O)CC(O)C1O` (stereo not given), the growth with SK-MEL-2 melanoma was 86.5%; in the test with EKVX NSCLC, 57%; in the test with SN12C renal, 42%; with UO-31 renal it was 44.5%; in the test on TK-10 renal, 68.9%; in the test on ACHN renal, 16.6%. Also, the growth was 20.1% in the test on CAKI-1 renal; 55.5% in the test with A498 renal; 27.2% in the test with CCRF-CEM leukemia; 11.3% with MOLT-4 leukemia; -2.62% (active) with SR leukemia; 5.56% (active) in the test on RPMI-8226 leukemia. Further, the growth was 53.1% in the test on OVCAR-8 ovarian; 78.1% with OVCAR-5 ovarian; 22.9% in the test with OVCAR-4 ovarian; 32.1% with SK-OV-3 ovarian; 48.9% in the test with IGROV1 ovarian; 60.2% in the test with OVCAR-3 ovarian. Moreover, the growth was 58.2% in the test on HS 578T breast and 54.1% in the test on NCI/ADR-RES ovarian.

Turning to `CCOC(=O)c1c(NC(=O)c2cccc(C(F)(F)F)c2)sc2c(CN(C)C)c(O)ccc12`, the growth in the test with SK-MEL-2 melanoma was 108%; with EKVX NSCLC it was 98.8%; in the test with SN12C renal it was 90%; in the test with UO-31 renal, 48.9%; in the test with TK-10 renal, 113%; in the test with ACHN renal it was 45.5%. In addition, the growth in the test with CAKI-1 renal was 71.1%; in the test with A498 renal, 82%; in the test on CCRF-CEM leukemia it was 9.93% (active); in the test on MOLT-4 leukemia, 43.4%; with SR leukemia it was -2.46% (active); with RPMI-8226 leukemia, -17.3% (active). The growth was 82.1% in the test on OVCAR-8 ovarian; 89.5% in the test with OVCAR-5 ovarian; 91.1% in the test on OVCAR-4 ovarian; 101% in the test with SK-OV-3 ovarian; 83.1% with IGROV1 ovarian; 98.5% in the test on OVCAR-3 ovarian. The growth in the test on HS 578T breast was 89.8%; in the test with NCI/ADR-RES ovarian, 79%.

Take `Cn1ccnc1C(=O)/C=C/c1ccc(C(=O)Nc2ccccc2O)cc1`: the growth with SK-MEL-2 melanoma is 78%; with EKVX NSCLC it was 56.5%; in the test with SN12C renal, 12.6%; in the test with UO-31 renal it was 33.3%; in the test with TK-10 renal it was 107%; in the test with ACHN renal, 10.5%. Besides, the growth with CAKI-1 renal is 26.8%; with A498 renal, 55.7%; in the test on CCRF-CEM leukemia, -9.45% (active); with MOLT-4 leukemia, 17%; with SR leukemia it was -21.2% (active); in the test on RPMI-8226 leukemia it was -11.9% (active). Further, the growth in the test with OVCAR-8 ovarian was 18.6%; in the test on OVCAR-5 ovarian, 79.3%; with OVCAR-4 ovarian it was 36.4%; in the test on SK-OV-3 ovarian it was 54.7%; with IGROV1 ovarian, 30.9%; in the test with OVCAR-3 ovarian, -17.9% (active). In addition, the growth in the test with HS 578T breast was 78.9%; in the test on NCI/ADR-RES ovarian, 23.7%.

In the case of `CCN(CC)S(=O)(=O)c1ccc(S(=O)(=O)N2CCC[C@@H](C(=O)N3CCN(c4nc(C(C)C)no4)CC3)C2)cc1`, the growth in the test on SK-MEL-2 melanoma was 94.6%; in the test on EKVX NSCLC it was 55.1%; with SN12C renal it was 84.9%; in the test with UO-31 renal, 58.6%; in the test with TK-10 renal it was 74.5%; in the test on ACHN renal it was 68.5%. In addition, the growth with CAKI-1 renal was 58.4%; in the test on A498 renal, 6.31% (active); in the test with CCRF-CEM leukemia, 63.7%; in the test with MOLT-4 leukemia, 61.1%; in the test on SR leukemia it was 31.6%; in the test on RPMI-8226 leukemia, 54.8%. Besides, the growth in the test on OVCAR-8 ovarian is 61.3%; in the test with OVCAR-5 ovarian, 102%; in the test with OVCAR-4 ovarian, 30.8%; with SK-OV-3 ovarian, 87.3%; with IGROV1 ovarian, 86.2%; in the test on OVCAR-3 ovarian, 75.6%. Moreover, the growth with HS 578T breast was 82.8%; in the test on NCI/ADR-RES ovarian it was 58.9%.

In the case of `C=CCSc1nnc(NC(=O)CCl)s1`, the growth in the test with SK-MEL-2 melanoma was 103%; with EKVX NSCLC it was 100%; with SN12C renal, 95.2%; in the test on UO-31 renal it was 95.5%; in the test with TK-10 renal, 108%; in the test on ACHN renal, 94.5%. For the same compound, the growth in the test on CAKI-1 renal is 93.3%; in the test on A498 renal, 90.3%; with CCRF-CEM leukemia it was 77.2%; in the test on MOLT-4 leukemia it was 90.7%; with SR leukemia, 88.4%; in the test on RPMI-8226 leukemia, 73%. Moreover, the growth with OVCAR-8 ovarian is 92.5%; in the test on OVCAR-5 ovarian it was 120%; with OVCAR-4 ovarian it was 73.2%; in the test with SK-OV-3 ovarian, 119%; in the test with IGROV1 ovarian it was 81.6%; in the test with OVCAR-3 ovarian it was 94.8%. Moreover, the growth in the test on HS 578T breast is 93.7%; with NCI/ADR-RES ovarian, 93%.

As for `O=S(=O)(NCCCNc1nccc(-c2c(-c3ccc(F)c(O)c3)nc3occn23)n1)c1ccc(Cl)cc1`, the growth is 25.6% in the test on SK-MEL-2 melanoma; 65.6% in the test on EKVX NSCLC; 59.5% in the test on SN12C renal; 36.4% in the test on UO-31 renal; 103% in the test with TK-10 renal; 56.3% in the test on ACHN renal. For the same compound, the growth with CAKI-1 renal is 41.7%; with A498 renal, 84.9%; in the test on CCRF-CEM leukemia, 47.9%; in the test on MOLT-4 leukemia, 48.9%; in the test on SR leukemia, 55.5%; in the test with RPMI-8226 leukemia, 40.4%. The growth with OVCAR-8 ovarian was 66.3%; in the test on OVCAR-5 ovarian, 118%; in the test with OVCAR-4 ovarian, 81.3%; in the test on SK-OV-3 ovarian it was 64.4%; in the test on IGROV1 ovarian, 62.3%; with OVCAR-3 ovarian it was 95.3%. The growth was 64% in the test with HS 578T breast and 96.4% with NCI/ADR-RES ovarian.

For the compound `COc1cc(C2CC(c3ccc(Nc4nc(Nc5ccc(Cl)cc5)nc(Nc5ccc(Cl)cc5)n4)cc3)=NN2C(C)=O)cc(OC)c1OC` (stereo not given), the growth with SK-MEL-2 melanoma was 80.4%; with EKVX NSCLC, 94%; in the test on SN12C renal, 102%; with UO-31 renal, 84.8%; in the test with TK-10 renal, 118%; in the test with ACHN renal it was 96.7%. In addition, the growth in the test with CAKI-1 renal is 90.4%; in the test with A498 renal, 113%; in the test with CCRF-CEM leukemia it was 101%; in the test with MOLT-4 leukemia it was 79%; with SR leukemia, 72.7%; in the test with RPMI-8226 leukemia it was 32%. Besides, the growth with OVCAR-8 ovarian was 107%; with OVCAR-5 ovarian, 92.8%; in the test with OVCAR-4 ovarian, 97.3%; with SK-OV-3 ovarian, 126%; in the test with IGROV1 ovarian it was 85.7%; in the test on OVCAR-3 ovarian, 105%. Further, the growth is 122% in the test on HS 578T breast and 92.7% in the test with NCI/ADR-RES ovarian.

Consider `O=C(c1ccncc1)N1N=C(c2ccc(Cl)cc2)C[C@H]1c1cn(-c2ccccc2)nc1-c1ccccc1`, for which the growth with SK-MEL-2 melanoma is 110%; with EKVX NSCLC, 87.2%; in the test with SN12C renal it was 86.6%; in the test on UO-31 renal, 90.1%; in the test on TK-10 renal, 109%; in the test with ACHN renal, 70.8%. Further, the growth with CAKI-1 renal is 65.4%; in the test with A498 renal, 102%; with CCRF-CEM leukemia, 78.9%; in the test with MOLT-4 leukemia it was 70.8%; in the test with SR leukemia it was 91.1%; with RPMI-8226 leukemia, 105%. For the same compound, the growth is 74.6% in the test with OVCAR-8 ovarian; 105% in the test on OVCAR-5 ovarian; 82.6% in the test on OVCAR-4 ovarian; 83.4% in the test with SK-OV-3 ovarian; 99.4% in the test with IGROV1 ovarian; 94.7% in the test with OVCAR-3 ovarian. Further, the figures for the growth with HS 578T breast and in the test on NCI/ADR-RES ovarian were 87.2% and 87%, respectively.
